# Assay results from the supplement of paper PMC4466140.
# What was measured:
# Experiment in all cases: SPOT peptide array binding signal intensity (averaged, normalized) (arbitrary units (background-subtracted, floor 0; scale differs between SH3 domains)); higher = stronger binding of the SH3 domain to the peptide
# AgAbp1 = target: AgAbp1
# How it was run: (§1)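 GST-fused SH3 domains from four yeast species were expressed in E. coli BL21(DE3), purified on glutathione Sepharose and incubated at 10 μg/ml overnight at 4°C in TBS-based blocking buffer on cellulose membranes carrying synthetic 15-mer peptides, with cysteines replaced by serines. Bound protein was detected with anti-GST antibody, an HRP anti-mouse secondary and luminol, then imaged and quantified with Genespotter. Binding signal is the normalized, background-subtracted spot intensity averaged over replicates, in arbitrary units that differ between domains.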
# AgBbc1 = target: AgBbc1
# How it was run: as §1
# AgBem1-D1 = target: AgBem1-D1
# How it was run: as §1
# AgBzz1-D1 = target: AgBzz1-D1
# How it was run: as §1
# AgBzz1-D2 = target: AgBzz1-D2
# How it was run: as §1
# AgCyk3 = target: AgCyk3
# How it was run: as §1
# AgFus1 = target: AgFus1
# How it was run: as §1
# AgHof1 = target: AgHof1
# How it was run: as §1
# AgHse1 = target: AgHse1
# How it was run: as §1
# AgLsb1 = target: AgLsb1
# How it was run: as §1
# AgLsb4 = target: AgLsb4
# How it was run: as §1
# AgMyo5 = target: AgMyo5
# How it was run: as §1
# AgNbp2 = target: AgNbp2
# How it was run: as §1
# AgRvs167 = target: AgRvs167
# How it was run: as §1
# AgSho1 = target: AgSho1
# How it was run: as §1
# AgSla1-D1-D2 = target: AgSla1-D1-D2
# How it was run: as §1
# AgSla1-D3 = target: AgSla1-D3
# How it was run: as §1
# CaAbp1-D1 = target: CaAbp1-D1
# How it was run: as §1
# CaAbp1-D2 = target: CaAbp1-D2
# How it was run: as §1
# CaBbc1 = target: CaBbc1
# How it was run: as §1
# CaBem1-D1 = target: CaBem1-D1
# How it was run: as §1
# CaBzz1-D1 = target: CaBzz1-D1
# How it was run: as §1
# CaBzz1-D2 = target: CaBzz1-D2
# How it was run: as §1
# CaCyk3 = target: CaCyk3
# How it was run: as §1
# CaFus1 = target: CaFus1
# How it was run: as §1
# CaHof1 = target: CaHof1
# How it was run: as §1
# CaHse1 = target: CaHse1
# How it was run: as §1
# CaLsb1 = target: CaLsb1
# How it was run: as §1
# CaLsb4 = target: CaLsb4
# How it was run: as §1
# CaMyo5 = target: CaMyo5
# How it was run: as §1
# CaNbp2 = target: CaNbp2
# How it was run: as §1
# CaRvs167 = target: CaRvs167
# How it was run: as §1
# CaRvs167-3 = target: CaRvs167-3
# How it was run: as §1
# CaSho1 = target: CaSho1
# How it was run: as §1
# CaSla1-D1-D2 = target: CaSla1-D1-D2
# How it was run: as §1
# CaSla1-D3 = target: CaSla1-D3
# How it was run: as §1
# ScAbp1 = target: ScAbp1
# How it was run: as §1
# ScBbc1 = target: ScBbc1
# How it was run: as §1
# ScBem1-D1 = target: ScBem1-D1
# How it was run: as §1
# ScBzz1-D1 = target: ScBzz1-D1
# How it was run: as §1
# ScBzz1-D2 = target: ScBzz1-D2
# How it was run: as §1
# ScCyk3 = target: ScCyk3
# How it was run: as §1
# ScFus1 = target: ScFus1
# How it was run: as §1
# ScHof1 = target: ScHof1
# How it was run: as §1
# ScHse1 = target: ScHse1
# How it was run: as §1
# ScLsb1 = target: ScLsb1
# How it was run: as §1
# ScLsb2 = target: ScLsb2
# How it was run: as §1
# ScLsb3 = target: ScLsb3
# How it was run: as §1
# ScLsb4 = target: ScLsb4
# How it was run: as §1
# ScMyo3 = target: ScMyo3
# How it was run: as §1
# ScMyo5 = target: ScMyo5
# How it was run: as §1
# ScNbp2 = target: ScNbp2
# How it was run: as §1
# ScPex13 = target: ScPex13
# How it was run: as §1
# ScRvs167 = target: ScRvs167
# How it was run: as §1
# ScSho1 = target: ScSho1
# How it was run: as §1
# ScSla1-D1-D2 = target: ScSla1-D1-D2
# How it was run: as §1
# ScSla1-D3 = target: ScSla1-D3
# How it was run: as §1
# SpAbp1-D1 = target: SpAbp1-D1
# How it was run: as §1
# SpBbc1 = target: SpBbc1
# How it was run: as §1
# SpBzz1-D1 = target: SpBzz1-D1
# How it was run: as §1
# SpBzz1-D2 = target: SpBzz1-D2
# How it was run: as §1
# SpCyk3 = target: SpCyk3
# How it was run: as §1
# SpHof1 = target: SpHof1
# How it was run: as §1
# SpHof1-2 = target: SpHof1-2
# How it was run: as §1
# SpHof1-3 = target: SpHof1-3
# How it was run: as §1
# SpHse1 = target: SpHse1
# How it was run: as §1
# SpLsb1 = target: SpLsb1
# How it was run: as §1
# SpLsb4 = target: SpLsb4
# How it was run: as §1
# SpMyo1 = target: SpMyo1
# How it was run: as §1
# SpNbp2 = target: SpNbp2
# How it was run: as §1
# SpPex13 = target: SpPex13
# How it was run: as §1
# SpRvs167 = target: SpRvs167
# How it was run: as §1
# SpSla1-D1-D2 = target: SpSla1-D1-D2
# How it was run: as §1
# SpSla1-D3 = target: SpSla1-D3
# How it was run: as §1
binder,measurement,setting,value
TEVPIPRRPPPPQAA,SPOT peptide array binding signal intensity,AgAbp1,≤ 0
same,SPOT peptide array binding signal intensity,AgBbc1,130
same,SPOT peptide array binding signal intensity,AgBem1-D1,≤ 0
same,SPOT peptide array binding signal intensity,AgBzz1-D1,8
same,SPOT peptide array binding signal intensity,AgBzz1-D2,7.5
same,SPOT peptide array binding signal intensity,AgCyk3,≤ 0
same,SPOT peptide array binding signal intensity,AgFus1,≤ 0
same,SPOT peptide array binding signal intensity,AgHof1,≤ 0
same,SPOT peptide array binding signal intensity,AgHse1,≤ 0
same,SPOT peptide array binding signal intensity,AgLsb1,≤ 0
same,SPOT peptide array binding signal intensity,AgLsb4,23.5
same,SPOT peptide array binding signal intensity,AgMyo5,938
same,SPOT peptide array binding signal intensity,AgNbp2,≤ 0
same,SPOT peptide array binding signal intensity,AgRvs167,2.33
same,SPOT peptide array binding signal intensity,AgSho1,≤ 0
same,SPOT peptide array binding signal intensity,AgSla1-D1-D2,≤ 0
same,SPOT peptide array binding signal intensity,AgSla1-D3,1
same,SPOT peptide array binding signal intensity,CaAbp1-D1,≤ 0
same,SPOT peptide array binding signal intensity,CaAbp1-D2,≤ 0
same,SPOT peptide array binding signal intensity,CaBbc1,768
same,SPOT peptide array binding signal intensity,CaBem1-D1,≤ 0
same,SPOT peptide array binding signal intensity,CaBzz1-D1,32
same,SPOT peptide array binding signal intensity,CaBzz1-D2,≤ 0
same,SPOT peptide array binding signal intensity,CaCyk3,20
same,SPOT peptide array binding signal intensity,CaFus1,≤ 0
same,SPOT peptide array binding signal intensity,CaHof1,1
same,SPOT peptide array binding signal intensity,CaHse1,≤ 0
same,SPOT peptide array binding signal intensity,CaLsb1,0.5
same,SPOT peptide array binding signal intensity,CaLsb4,210
same,SPOT peptide array binding signal intensity,CaMyo5,1
same,SPOT peptide array binding signal intensity,CaNbp2,204
same,SPOT peptide array binding signal intensity,CaRvs167,≤ 0
same,SPOT peptide array binding signal intensity,CaRvs167-3,2.75
same,SPOT peptide array binding signal intensity,CaSho1,≤ 0
same,SPOT peptide array binding signal intensity,CaSla1-D1-D2,≤ 0
same,SPOT peptide array binding signal intensity,CaSla1-D3,0.5
same,SPOT peptide array binding signal intensity,ScAbp1,≤ 0
same,SPOT peptide array binding signal intensity,ScBbc1,≤ 0
same,SPOT peptide array binding signal intensity,ScBem1-D1,≤ 0
same,SPOT peptide array binding signal intensity,ScBzz1-D1,14
same,SPOT peptide array binding signal intensity,ScBzz1-D2,12
same,SPOT peptide array binding signal intensity,ScCyk3,≤ 0
same,SPOT peptide array binding signal intensity,ScFus1,1
same,SPOT peptide array binding signal intensity,ScHof1,≤ 0
same,SPOT peptide array binding signal intensity,ScHse1,≤ 0
same,SPOT peptide array binding signal intensity,ScLsb1,5
same,SPOT peptide array binding signal intensity,ScLsb2,≤ 0
same,SPOT peptide array binding signal intensity,ScLsb3,118
same,SPOT peptide array binding signal intensity,ScLsb4,2
same,SPOT peptide array binding signal intensity,ScMyo3,1370
same,SPOT peptide array binding signal intensity,ScMyo5,569
same,SPOT peptide array binding signal intensity,ScNbp2,12
same,SPOT peptide array binding signal intensity,ScPex13,≤ 0
same,SPOT peptide array binding signal intensity,ScRvs167,1.83
same,SPOT peptide array binding signal intensity,ScSho1,≤ 0
same,SPOT peptide array binding signal intensity,ScSla1-D1-D2,≤ 0
same,SPOT peptide array binding signal intensity,ScSla1-D3,≤ 0
same,SPOT peptide array binding signal intensity,SpAbp1-D1,≤ 0
same,SPOT peptide array binding signal intensity,SpBbc1,1.25
same,SPOT peptide array binding signal intensity,SpBzz1-D1,37
same,SPOT peptide array binding signal intensity,SpBzz1-D2,0.25
same,SPOT peptide array binding signal intensity,SpCyk3,≤ 0
same,SPOT peptide array binding signal intensity,SpHof1,≤ 0
same,SPOT peptide array binding signal intensity,SpHof1-2,≤ 0
same,SPOT peptide array binding signal intensity,SpHof1-3,≤ 0
same,SPOT peptide array binding signal intensity,SpHse1,8
same,SPOT peptide array binding signal intensity,SpLsb1,1
same,SPOT peptide array binding signal intensity,SpLsb4,90.5
same,SPOT peptide array binding signal intensity,SpMyo1,1920
same,SPOT peptide array binding signal intensity,SpNbp2,1
same,SPOT peptide array binding signal intensity,SpPex13,≤ 0
same,SPOT peptide array binding signal intensity,SpRvs167,≤ 0
same,SPOT peptide array binding signal intensity,SpSla1-D1-D2,≤ 0
same,SPOT peptide array binding signal intensity,SpSla1-D3,1
